From PubChem BioAssay (NCATS) come the findings set out here.

Records with an inconclusive call do not appear. Where a call stands in place of a potency, no number is given. Calls of active or inactive are those of the source. Calls come from the whole dose curve; as a rule, active = well fitted inhibition curve with a large enough effect; inconclusive = small, poorly fitted or top-dose-only effect, or effect the other way; inactive = flat fitted curve, though single readings scatter.

The nature of this test: qHTS for Inhibitors of Plasmodium falciparum (CP250) proliferation (AID 504320). Particulars: P. falciparum CP250 in erythrocytes, SYBR Green DNA, 72 h; series mostly up to 6.7 µM. The source says: Plasmodium falciparum is a virulent malarial parasite that kills 1-2 million people worldwide each year. Malaria not only inflicts tremendous suffering and morbidity on the human population, but has dramatically influenced the course of civilization with profound sociological and economic implications (Shah, S. 2010). Transmitted by mosquitoes, the sporozoite form of the parasite enters the blood stream to infect hepatocytes, where they become merozoites that infect red blood cells (erythrocytes). Within erythrocytes, merozoites begin a […] cycle of growth and division, after which the parasite is released to infect new red blood cells. Gametocytes, which form within erythrocytes as well, circulate in the bloodstream and are ingested by the mosquito, thereby completing the life cycle (see CDC website). To profile malarial lines for differential chemical responses and to identify inhibitors of malarial growth, an assay that measures P. falciparum growth and replication within erythrocytes was employed. This assay uses a DNA binding fluorescent dye (SYBR Green) to detect parasite DNA following cell lysis. Because mature erythrocytes lack DNA, only Plasmodium-derived DNA is detected. The P. falciparum line cp250, derived from a malarial isolate from Cambodia, (Mu, J., et al. 2010) was added to the panel of lines, Dd2, HB3, 7G8 and GB4 in this study. Laboratory of Assay Development and Screening Technology [ADST] and NIH Chemical Genomics Center [NCGC] Boston University, Chemistry Department, Center for Chemical Methodology and Library Development [CMLD-BU] NIH National Institute of Allergy and Infectious Diseases [NIAID]
ADST Assay Protocol Summary: The 1536-well SYBR Green viability assay was based on the method of Bennett et al (2004) and described previously in 1536-well format (Yuan J., et al. 2009). For screening 3 ul culture medium was dispensed into 1536 well black clear bottom plates (Aurora Biotechnologies) using a Multidrop Combi (Thermo Fisher Scientific Inc.), 23 nL compounds in DMSO were added by a pin transfer (Cleveland, P.H. and Koutz, P.J, 2005) using a pin tool-based delivery system (Kalypsys), and 5 ul of erythrocytes infected with P. falciparum one of five lines (cp250, Dd2, HB3, 7G8 or GB4, 0.3% parasitemia, 2.5% hematocrit final concentration) were added. The plates were incubated at 37C in a humidified incubator in 5% CO2 for 72 h, and 2 ul lysis buffer (20 mM Tris HCl, 10 mM EDTA, 0.16% saponin, 1.6% triton X, 10X SYBR Green I (supplied as 10,000X final concentration by Invitrogen) was added to each well. The plates were mixed for 25 sec with gentle shaking and incubated overnight at room temperature in the dark. The following morning, fluorescence intensity at 485(14) nm excitation and 535(25) nm emission wavelengths was measured on an EnVision (Perkin Elmer) plate reader. Plate reads were normalized relative to the control inhibitor (0.29 uM artemisinin) and vehicle (DMSO) wells present on each plate and then corrected by an algorithm using vehicle-only control plates at the beginning and end of the compound plate stack. References Shah, S. (2010). The Fever: how malaria has ruled humankind for 500,000 years. New York, Sarah Crichton Books. CDC web site, http://www.cdc.gov/malaria/about/biology/index.html Mu, J., Myers, R.A., Jiang, H., Liu, S., Ricklefs, S., Waisberg, M., Chotivanich, K., Wilairatana, P., Krudsood, S., White, N.J., et Plasmodium falciparum genome-wide scans for positive selection, recombination hot spots and resistance to antimalarial drugs Nature Genetics 2010, 42, pp 268-271 Bennett TN, Paguio, M., Gligorijevic, B., Seudieu, C., Kosar, A. D., Davidson, E., and Roepe, P. D. Novel, rapid, and inexpensive cell-based quantification of antimalarial drug efficacy Antimicrobial Agents Chemother. 2004, 48(5): pp 1807-10 Yuan J, Johnson RL, Huang RL, Wichterman J, Jiang HY, Hayton K, Fidock DA, Wellems TE, Inglese J, Austin CP, Su XZ. […]
As for `COCC=CC1=CC2=CC(=O)C(C)(OC(=O)c3cnc4ccccc4n3)C(=O)C2=CN1C1CC1` (stereo not given), the Potency result was “inactive”.

As for `C#CCCCON=C1C[C@@H](O)[C@H](O)[C@H]2[C@@H]3C(=O)N(c4cccc(Oc5ccccc5)c4)C(=O)[C@@H]3CC[C@@H]12`, the Potency entry is “inactive”.

Consider `COc1ccc2c(c1)C[C@@H](C)O[C@]21C(=O)Nc2ccccc21`, for which the Potency entry is “inactive”.

As to `COc1ccc(O[C@H]2C=C[C@@H](c3ccccc3)O[C@H]2CON=C2c3cc(OC)ccc3O[C@H](c3cccc(OC)c3)[C@H]2O)cc1`, the Potency entry was “inactive”.

For the molecule `COC(=O)CCCC1=CC2=CC(=O)C(C)(OC(=O)c3cccs3)C(=O)C2=CN1CCCOC(C)C` (stereo not given), the Potency result is “inactive”.

In the case of `CCOC(=O)CCN1C(=O)[C@@H]2[C@H]3[C@H](O)[C@H](O)CC(=NOCC(C)C)[C@@H]3CC[C@H]2C1=O`, the Potency result was “inactive”.

Turning to `COC(=O)C1=C[C@@]2(c3ccc(F)cc3[C@@H](OC)[C@@H]2C)[C@@H]2C=C[C@H]1C2`, the Potency entry is “inactive”.

Take `C=CC[C@@]1(c2ccccc2)Oc2ccccc2-c2nc3ccccc3nc21`: the Potency entry was “inactive”.

As for `COC(=O)C1=C2C=C(C)CC(C)N2C(=O)NC1c1ccccc1` (stereo not given), the Potency result is “inactive”.

As to `COC(=O)C1=C(C(=O)OC)[C@@H]2N(C)c3ccccc3[C@@]23C[C@@H](C(=O)OC)N(C(=O)Nc2cccc(C#N)c2)C3=N1`, the Potency result is “inactive”.

As for `CCN1C(=NCc2cc(OC)c(OC)c(OC)c2)NC(c2ccccc2)C(C(=O)OC)=C1C` (stereo not given), the Potency result was “inactive”.

In the case of `C=CCCN1C(=O)NC(c2ccccc2)C(C(C)=O)=C1C` (stereo not given), the Potency entry was “inactive”.

Consider `CCN1C(N(C)CCOC)=NC(c2cccc(F)c2)C(C(=O)OC)=C1C` (stereo not given), for which the Potency result was “inactive”.

Consider `CCOC(=O)CN1C(=O)[C@]2(O[C@H](C)CC3=CCCC32)c2c(Br)cccc21` (stereo not given in full), for which the Potency entry was “inactive”.

Regarding `COc1ccc(COC(=O)NN=C2C[C@@H](O)[C@@H](O)[C@@H]3[C@H]4C(=O)N([C@@H](C)c5ccccc5)C(=O)[C@@H]4CC[C@H]23)cc1`, the Potency entry was “inactive”.

In the case of `Cc1cc(C)c2c(c1)CO[C@H]([C@H](O)CO)[C@H]2C=Cc1ccccc1`, the Potency result was “inactive”.

`C=CCOC(=O)C1=C(C)N(CC)C(=O)NC1c1ccccc1` (stereo not given): the Potency result is “inactive”.

Take `CCN1C(=NCCCCO)NC(c2cccc(C(F)(F)F)c2)C(C(=O)OC)=C1C` (stereo not given): the Potency result is “inactive”.

`CCN1C(=O)[C@@H]2[C@H]3[C@H](O)[C@H](O)CC(=NO[C@@H](C)c4cn([C@H](CO)Cc5ccccc5)nn4)[C@@H]3CC[C@H]2C1=O`: the Potency result is “inactive”.

For the molecule `COCCN1C(=O)N(C)C(c2ccccc2)C(C(C)=O)=C1C` (stereo not given), the Potency entry was “inactive”.

In the case of `N#Cc1ccc2c(c1)C[C@]1(CCCCN3C(=O)c4ccccc4C3=O)Oc3cc(-c4ccccc4)oc(=O)c3[C@H]2O1`, the Potency entry is “inactive”.

As to `CC(=O)OC[C@H]1O[C@@H](ON=C[C@@H](C)[C@H](OCc2ccccc2)C(C)C)[C@@H](OC(C)=O)[C@@H](OC(C)=O)[C@@H]1OC(C)=O`, the Potency entry was “inactive”.

As to `COc1ccc(C(=O)Oc2cc(OC)cc(OC)c2C(C)=O)cc1`, the Potency entry is “inactive”.

With `C=C(Nc1ccc(OC)cc1)C(=O)OC`, the Potency result was “inactive”.

Turning to `COc1ccc(O[C@H]2C=C[C@@H](c3ccccc3)O[C@H]2CON=C2[C@H]3CCn4c(=O)n(-c5ccccc5)c(=O)n4[C@@H]3[C@H](O)[C@@H]3O[C@H]23)cc1`, the Potency result is “inactive”.

`COC(=O)N[C@@H](c1ccccc1)[C@]1(C(C)=O)CCCC1=O`: the Potency result was “inactive”.

In the case of `COc1cccc([C@@H]2Oc3ccc(OC)cc3C(=O)[C@@H]2OC(=O)Nc2cc(OC)c(OC)c(OC)c2)c1`, the Potency result is “inactive”.

As to `COc1cccc([C@H]2Oc3ccc(OC)cc3C(=NOCC[C@@H]3C=C[C@H](OC(C)=O)[C@@H](COC(C)=O)O3)[C@H]2O)c1`, the Potency result was “inactive”.

Consider `CC1(OC(=O)C2CCCC2)C(=O)C=C2C=C(c3ccsc3)OC=C2C1=O` (stereo not given), for which the Potency result is “inactive”.

With `C#CCCOC(=O)N1C2=NC(C(=O)OC)=C(C(=O)OC)[C@@H]3N(C)c4ccccc4[C@]23C[C@H]1C(=O)OC`, the Potency result is “inactive”.

As for `CC(C)[C@@H](OCc1ccccc1)[C@H](C)C=NOC[C@@H](O)COCc1ccco1`, the Potency result is “inactive”.

For `Cc1cccc(C)c1Nc1oc(-c2ccccc2)nc1-c1ccccc1`, the Potency entry is “inactive”.

In the case of `C[C@@H]1CC[C@H]2C(=O)N(Cc3ccccc3)C[C@H](O)CN2[C@@H]1c1ccc(Br)cc1`, the Potency result is “inactive”.

Regarding `COc1ccc2c(c1)CO[C@H]([C@H](O)COC(C)=O)[C@H]2C=Cc1ccccc1`, the Potency entry was “inactive”.

On to `C=CC1=C2C=C(C3CC3)N(CCCOC(C)C)C=C2C(=O)C(C)(OC(=O)c2ccco2)C1=O` (stereo not given), for which the Potency result was “inactive”.

As to `O=C1[C@@H]2[C@H]3[C@H](O)[C@H](O)CC(=NOC[C@@H](O)COCc4ccco4)[C@@H]3CC[C@H]2C(=O)N1C[C@@H]1CCCO1`, the Potency result is “inactive”.

For the molecule `COC1=CC2C(=O)C(C1=O)[C@H](c1ccccc1)[C@H]2C` (stereo not given in full), the Potency entry is “inactive”.

Turning to `N#Cc1ccc2c(c1)C[C@]1(CCCCN3C(=O)c4ccccc4C3=O)OC3=C(C(=O)OC4(CCCCC4)C3)[C@H]2O1`, the Potency entry is “inactive”.

On to `CC=COC(=O)N[C@@H](c1cccc(C)c1)[C@]1(C(=O)OCC)CCCC1=O`, for which the Potency entry is “inactive”.

On to `C=CCOC(=O)N[C@H](C(C(=O)OC)=C(C)NCc1ccccc1)c1ccc(Br)cc1`, for which the Potency entry is “inactive”.
